# Reference: PubChem BioAssay (NCI)
# The panel holds about 83,000 compounds, 20% with a hit somewhere; the sample as a whole holds those more often.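 48-hour exposure, single concentration, 96-well plates; percent growth endpoint where 0 means no net growth. Active: below 10.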 Values without a mark were called inactive. Calls of active or inactive are those of the source.
# Tested on: NCI-H226 lung
# Experiment: NCI-60 one-dose screen, 48 h (100 = growth as untreated, 0 = no growth, -100 = all killed)
# Details: 10 µM unless noted
row,SMILES,growth [%]
1,CCCCCCCCCc1cc(CN2CCCCC2)c(O)c(CN2CCCCC2)c1,75.9
2,CCOc1ccc(Nc2nc(-c3c(C)nc4ncccn34)cs2)cc1,52.1
3,C=C1CCC2C3(C)COC(C)(C)OC3CCC2(C)C1C/C=C1/C(=O)OCC1OC(C)=O (centres undefined),50.3
4,CSc1nc(NCCO)c(C#N)c(-c2cccc(N)c2)n1,92.8
5,Nc1ccc(N2CCOCC2)cc1,102
6,O=C1C[C@H](Sc2nc(-c3ccc(F)cc3)cc(C(F)(F)F)n2)[C@H]2CO[C@@H]1O2,103
7,Cc1nc2sc(C(=O)Nc3cccc4c3OCCO4)c(N)c2cc1C(C)O (centres undefined),50.2
8,COc1cc(NCCCCN=C(N)N)c2ncccc2c1,98.9
9,CCOC(=S)SCc1ccc(Cl)cc1,101
10,NCc1cn2cc(Cl)sc2n1,101
11,O=C1C=CC(=O)c2c1nc1n2CCCC1,95

# Tested on: NCI-H322M lung
# Experiment: as above
# Details: 10 µM unless noted
row,SMILES,growth
1,CN1CCN(Cc2ccc(NC(=O)c3[nH]ncc3Nc3ncnc4c3CCC4)cc2)CC1,16.5%
2,CCN(C(=O)CN1CCN(c2cc3c(cc2F)c(=O)c(C(=O)O)cn3C2CC2)CC1)c1nc(-c2ccc(OC)cc2)cs1,38.8%
3,C[C@@H]1CC[C@@H]2[C@@H]1[C@H](OC(=O)/C=C/c1ccccc1)[C@]1(C3CCCCC3)C[C@@H](OC(=O)CO)[C@@]2(C)O1,92.9%
4,Cc1cc(=O)oc2cc(Oc3nc(-c4ccc(Cl)cc4)cn4c(-c5ccc(Cl)cc5)cnc34)ccc12,95.9%
5,Nc1cc2ccncc2c2ccccc12,61.7%
6,O=C([C@@H](COCc1ccccc1)N1C(=O)[C@@H](N2C(=O)OC[C@@H]2c2ccccc2)[C@H]1/C=C/c1ccccc1)N1CCC(CCN2CCCCC2)CC1,83.2%
7,COc1ccc(N(Cc2cc(OC)c(OC)c(OC)c2)C2OC(=O)c3ccccc32)cc1 (centres undefined),52.4%
8,Cn1c2ccccc2c2c3c(c4c5ccccc5[nH]c4c21)C(=O)N(N)C3=O,85.1%
9,COC(/C=C/c1ccc([N+](=O)[O-])cc1)OC,101%
10,OC(c1cccc(C(F)(F)F)c1)c1cnccc1NC1CCCCCC1 (centres undefined),46.3%
11,O=C(CNC1C2CC3CC(C2)CC1C3)Sc1nnc2sc3ccccc3n12 (centres undefined),113%
12,C=CC[N+]1(CC)CCN=C1CCCCCCCCCCCCCCCCC (centres undefined),27.8%
13,O=C(Nc1ccc(CN2CCOCC2)cc1)c1[nH]ncc1Nc1ncnc2sccc12,6.2% (active)
14,O=c1c(/C=C/c2ccco2)nnc(SCCN2CCOCC2)n1/N=C/c1ccc([N+](=O)[O-])cc1,113%
15,COc1cc(C2CC(=O)Nc3c2c(C)nn3-c2nc3ccccc3[nH]2)cc(OC)c1OC (centres undefined),103%
16,CCCCN(CCCC)CCC(C)(O)c1cc2ccccc2c2ccccc12 (centres undefined),73.5%
17,OCCNCCNc1c2ccccc2nc2ccccc12,52.7%
18,C/C(=C(/c1ccc(O)cc1)c1ccc(OCCN(C)C)cc1)c1ccccc1,77%
19,CC#Cc1nc2ccccc2c(=O)[nH]1,104%

row,SMILES,growth
1,CNC(=O)c1cc(Oc2ccc3nc(NC(=O)Nc4ccc(N5CCC(N(C)C)CC5)cc4)sc3c2)ccn1,88.9%
2,CCN(CC)CCCNc1cc(OC)cc2nc3cc(Cl)ccc3nc12,-0.828% (active)
3,Cn1c2ccccc2c2c3c(c4c5ccccc5n(CCCCCC#N)c4c21)C(=O)N(O)C3=O,48.8%
4,CN1CCN(Cc2ccc(NC(=O)c3[nH]ncc3Nc3ccnc4ccsc34)cc2)CC1,20%
5,O=C(NCc1cccc(C(F)(F)F)c1)[C@H](CCC(=O)N1CCN(C2CCCCC2)CC1)N1C(=O)[C@@H](N2C(=O)OC[C@@H]2c2ccccc2)[C@H]1/C(Cl)=C/c1ccccc1,36.4%
6,CC/C(=C(\c1ccccc1)c1ccc(OCCNC)cc1)c1ccccc1,-99.5% (active)
7,O=C(COCc1c(-c2ccccc2)no[n+]1[O-])Nc1ccc(C(=O)/C=C/c2ccc3c(c2)OCO3)cc1,113%
8,COc1ccc2nc(NC(=O)c3cccnc3Nc3cc(OC)c(OC)c(OC)c3)sc2c1,-54.3% (active)
9,CCCCCCCCCc1cc(CN2CCCCC2)c(O)c(CN2CCCCC2)c1,88.4%
10,CCOc1ccc(Nc2nc(-c3c(C)nc4ncccn34)cs2)cc1,52.2%
11,C=C1CCC2C3(C)COC(C)(C)OC3CCC2(C)C1C/C=C1/C(=O)OCC1OC(C)=O (centres undefined),100%
12,CSc1nc(NCCO)c(C#N)c(-c2cccc(N)c2)n1,97.6%
13,Nc1ccc(N2CCOCC2)cc1,91.2%
14,O=C1C[C@H](Sc2nc(-c3ccc(F)cc3)cc(C(F)(F)F)n2)[C@H]2CO[C@@H]1O2,108%
15,Cc1nc2sc(C(=O)Nc3cccc4c3OCCO4)c(N)c2cc1C(C)O (centres undefined),62.8%
16,COc1cc(NCCCCN=C(N)N)c2ncccc2c1,73.5%
17,CCOC(=S)SCc1ccc(Cl)cc1,102%
18,NCc1cn2cc(Cl)sc2n1,90.3%
19,O=C1C=CC(=O)c2c1nc1n2CCCC1,29.8%
